Source: PubChem BioAssay AID2098 (Broad Institute, 2009)
In all, about 300,000 compounds went through this assay and about 2,300 (0.77%) were called active.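 How the source made its calls: active means more than half of replicate wells show activity change below -50%, luminescence cut by over half; inconclusive means some wells, but at most half, below -50%; inactive means no replicate well below -50%.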 The sample as a whole holds a higher share of actives than the screen did.

Assay: blocking HSF1-driven luciferase expression – cell-based, NIH3T3, luminescence, primary screen (AID 2098);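 further: luciferase reports HSF-1 transcriptional activity via heat shock element; 0% = median of DMSO wells and -100% = zero luminescence signal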
Conditions: NIH3T3-HGL HSE-luciferase, MG132-induced, luminescence 8 h; active compounds read low; screened at 7.5 µM (by protocol)

**Q.** Which activity change, negative = inhibition does the source give for `COc1ccccc1C(=O)NC(CCSC)C(=O)N1CCN(C/C=C/c2ccccc2)CC1` (stereo not drawn) here?
**A.** 6.22% (inactive)

**Q.** Which activity change, negative = inhibition does the source give for `CC(=O)NC1CCN(CC(=O)Nc2nccs2)CC1` here?
**A.** 0.912% (inactive)

**Q.** Which activity change, negative = inhibition does the source give for `CC1CCN(CC(O)COc2ccc(C(=O)c3ccccc3)cc2)CC1` (stereo not drawn) here?
**A.** -15% (inactive)

**Q.** With `COc1ccccc1C(=O)NCCC(=O)NC(C)CCc1ccccc1` (stereo not drawn) as the compound, how does the activity change, negative = inhibition read?
**A.** 1.3% (inactive)

**Q.** Which activity change, negative = inhibition does the source give for `COC(=O)C1=CN(c2ccc(F)c(F)c2)C=C(C(=O)OC)C1c1ccc([N+](=O)[O-])cc1` here?
**A.** -77.3% (active)

**Q.** With `CCCCn1c(N)c(N(CC(C)C)C(=O)c2cccc(S(=O)(=O)N3CCN(C(C)=O)CC3)c2)c(=O)[nH]c1=O` as the compound, how does the activity change, negative = inhibition read?
**A.** 0.146% (inactive)

**Q.** Which activity change, negative = inhibition does the source give for `CN1C/C(=C/c2cccs2)C(=O)/C(=C\c2cccs2)C1` here?
**A.** 19.3% (inactive)

**Q.** With `CCOc1cccc(-n2nnnc2-c2ccc(OC)cc2)c1` as the compound, how does the activity change, negative = inhibition read?
**A.** -2.61% (inactive)

**Q.** For `O=C(COC(=O)c1ccccn1)NNC(=O)c1ccc([N+](=O)[O-])cc1`, which activity change, negative = inhibition is on record?
**A.** -1.26% (inactive)

**Q.** Which activity change, negative = inhibition does the source give for `Cc1ccc(OCCNC(=O)CN2C(=O)NC3(CCCC3)C2=O)cc1` here?
**A.** -2.16% (inactive)

**Q.** Which activity change, negative = inhibition does the source give for `O=[N+]([O-])c1cccc(S(=O)(=O)NCc2ccccn2)c1` here?
**A.** -1.49% (inactive)

**Q.** Which activity change, negative = inhibition does the source give for `CCC(=O)N(Cc1cc2cc(OC)ccc2[nH]c1=O)c1ccccc1C` here?
**A.** -6.72% (inactive)

**Q.** Which activity change, negative = inhibition does the source give for `Cc1sc(NC(=O)c2ccc3ncsc3c2)c(C(N)=O)c1C` here?
**A.** 18.5% (inactive)

**Q.** For `O=C(O)CCn1c(Cc2ccccc2)nc2ccccc21`, which activity change, negative = inhibition is on record?
**A.** 0.662% (inactive)

**Q.** With `COc1ccccc1NC(=O)C(C)OC(=O)c1ccc(-n2cnnn2)cc1` (stereo not drawn) as the compound, how does the activity change, negative = inhibition read?
**A.** -4.36% (inactive)

**Q.** For `COc1ccccc1C(=O)OCC(=O)NCCNC(=O)COC(=O)c1ccccc1OC`, which activity change, negative = inhibition is on record?
**A.** -54.9% (active)

**Q.** With `COc1ccc(C)cc1S(=O)(=O)Nc1cc2c3c(c1)CCC(=O)N3CCC2` as the compound, how does the activity change, negative = inhibition read?
**A.** -68.5% (active)

**Q.** With `COc1ccccc1C(=O)NC(=S)Nc1ccccc1N1CCCCC1` as the compound, how does the activity change, negative = inhibition read?
**A.** -53.8% (active)

**Q.** For `COCCN(C(=O)COC(=O)Cc1cccc(OC)c1)c1c(N)n(Cc2ccccc2)c(=O)[nH]c1=O`, which activity change, negative = inhibition is on record?
**A.** -2.09% (inactive)

**Q.** Which activity change, negative = inhibition does the source give for `Brc1ccc2nc(N3CCCC3)sc2c1` here?
**A.** 22% (inactive)

**Q.** Which activity change, negative = inhibition does the source give for `Cc1cccc(NC(=O)Nc2ccc(OCc3ccccc3)cc2)n1` here?
**A.** 1.3% (inactive)

**Q.** For `C/C(=N\NC(=O)CC(C)C)c1c(C(F)(F)F)[nH]n(-c2nc3ccccc3s2)c1=O`, which activity change, negative = inhibition is on record?
**A.** -6.15% (inactive)

**Q.** Which activity change, negative = inhibition does the source give for `O=C1CCCCC1Sc1ccc(Cl)cc1[N+](=O)[O-]` (stereo not drawn) here?
**A.** 3.95% (inactive)

**Q.** Which activity change, negative = inhibition does the source give for `Cc1nc2ccccc2c(=O)n1NC(=O)c1ccc(Cl)c([N+](=O)[O-])c1` here?
**A.** 1.5% (inactive)

**Q.** For `O=C(CCl)Nc1ccc(Sc2ccc(NC(=O)CCl)cc2)cc1`, which activity change, negative = inhibition is on record?
**A.** -61.6% (active)

**Q.** Which activity change, negative = inhibition does the source give for `COc1ccccc1C(=O)NC(=O)COC(=O)c1ccco1` here?
**A.** -2.8% (inactive)

**Q.** Which activity change, negative = inhibition does the source give for `Cc1ccc(Cl)c(OCC(=O)N(C)CC(=O)Nc2ccc(N3CCOCC3)cc2)c1` here?
**A.** 4.7% (inactive)

**Q.** For `O=C(COC(=O)Cn1[nH]c(=O)c2ccccc2c1=O)Nc1c(Cl)cccc1C(F)(F)F`, which activity change, negative = inhibition is on record?
**A.** -1.35% (inactive)

**Q.** For `C=CCNc1ncnc2ccc(Br)cc12`, which activity change, negative = inhibition is on record?
**A.** -13.4% (inactive)

**Q.** With `Cc1nn(C)c(Cl)c1CN1CCC(n2nccc2NC(=O)C2CCCC2)CC1` as the compound, how does the activity change, negative = inhibition read?
**A.** -53.5% (active)

**Q.** For `CCOc1ccc(NC(=O)CN(C)C(=O)COc2cccc(CC)c2)cc1OCC`, which activity change, negative = inhibition is on record?
**A.** 3.71% (inactive)

**Q.** Which activity change, negative = inhibition does the source give for `COc1ccccc1C(=O)NNC(=O)CCN1C(=O)/C(=C\c2ccccc2)SC1=S` here?
**A.** 3.5% (inactive)

**Q.** With `Cn1c(SCC(=O)c2ccccc2)ncc(C(=O)Nc2ccc(F)cc2)c1=O` as the compound, how does the activity change, negative = inhibition read?
**A.** 3.83% (inactive)

**Q.** Which activity change, negative = inhibition does the source give for `COc1ccc(C(=O)NC(=S)Nc2ccccc2N2CCN(S(C)(=O)=O)CC2)cc1OC` here?
**A.** -1.5% (inactive)

**Q.** For `Oc1ccc(/C=N/Nc2ccc(C(F)(F)F)cn2)cc1O`, which activity change, negative = inhibition is on record?
**A.** -78.4% (active)

**Q.** For `COc1ccc(Oc2c(Cl)cnn(-c3ccccc3)c2=O)cc1`, which activity change, negative = inhibition is on record?
**A.** -5.38% (inactive)

**Q.** Which activity change, negative = inhibition does the source give for `Cc1ccnc(NS(=O)(=O)c2ccc(NC(=O)c3ccc(S(=O)(=O)N(C)C)cc3)cc2)n1` here?
**A.** 1.75% (inactive)

**Q.** For `O=C(Cc1ccc(Cl)cc1)NC1CCS(=O)(=O)C1` (stereo not drawn), which activity change, negative = inhibition is on record?
**A.** 0.993% (inactive)

**Q.** For `CCC1Nc2ncnc(N3CCN(c4ccccc4)CC3)c2N(Cc2ccc(Cl)cc2)C1=O` (stereo not drawn), which activity change, negative = inhibition is on record?
**A.** 11.2% (inactive)

**Q.** For `CC(CN1CCC(n2nccc2NC(=O)C2CCCC2)CC1)c1ccccc1` (stereo not drawn), which activity change, negative = inhibition is on record?
**A.** -6.86% (inactive)

**Q.** With `CCc1ccc(C(CNc2nc(C(F)(F)F)nc3ccccc23)N(C)C)cc1` (stereo not drawn) as the compound, how does the activity change, negative = inhibition read?
**A.** -82% (active)

**Q.** For `O=C(COc1cccc2c1CCNC2=O)NC1CCCCC1`, which activity change, negative = inhibition is on record?
**A.** -0.75% (inactive)

**Q.** For `COC(=O)CCNc1ccc2c(c1)OCCO2`, which activity change, negative = inhibition is on record?
**A.** -72.6% (active)

**Q.** With `COc1ccc(-c2ccc3nnc(SCC(=O)Nc4ccc(NC(C)=O)cc4)n3n2)cc1` as the compound, how does the activity change, negative = inhibition read?
**A.** -1.23% (inactive)

**Q.** For `CC(C)N(Cc1nnc(-c2ccc(Cl)cc2)o1)C(=O)C1=COCCO1`, which activity change, negative = inhibition is on record?
**A.** -0.126% (inactive)

**Q.** Which activity change, negative = inhibition does the source give for `COC(=O)[C@@]12CCCN1[C@H](c1ccc(-c3ccc(F)cc3)c(OC)c1)[C@H]1C(=O)N(C)C(=O)[C@H]12` here?
**A.** 20.6% (inactive)

**Q.** With `CCOc1ccccc1NS(=O)(=O)c1c[nH]c(C(=O)OC)c1` as the compound, how does the activity change, negative = inhibition read?
**A.** -51.6% (active)

**Q.** With `Cc1ccc(C(=O)C(C)OC(=O)Cc2n[nH]c(=O)c3ccccc23)cc1C` (stereo not drawn) as the compound, how does the activity change, negative = inhibition read?
**A.** -5.5% (inactive)

**Q.** With `O=C(NCCCn1ccnc1)C(=O)NCC1OCCN1S(=O)(=O)c1cc(F)ccc1F` (stereo not drawn) as the compound, how does the activity change, negative = inhibition read?
**A.** -87.4% (active)

**Q.** For `N/C(=N\OC(=O)CCC1CCCCC1)c1ccccn1`, which activity change, negative = inhibition is on record?
**A.** 17.7% (inactive)

**Q.** Which activity change, negative = inhibition does the source give for `COc1ccc(NC(=O)CN(C)C(=O)c2ccc(COc3ccccc3)o2)cc1` here?
**A.** 3.16% (inactive)

**Q.** With `CCOC(=O)c1c(C)oc2cc(Sc3ccccc3)c(O)c(O)c12` as the compound, how does the activity change, negative = inhibition read?
**A.** 13.1% (inactive)

**Q.** For `CC(C)CN(C(=O)c1ccc2c(c1)OCO2)C1CCS(=O)(=O)C1` (stereo not drawn), which activity change, negative = inhibition is on record?
**A.** 1.63% (inactive)

**Q.** For `COc1cc(SC)ccc1C(=O)Nc1cc(C)ccn1`, which activity change, negative = inhibition is on record?
**A.** 28.6% (inactive)

**Q.** For `NS(=O)(=O)c1ccc(CCNc2nc(C(F)(F)F)nc3ccccc23)cc1`, which activity change, negative = inhibition is on record?
**A.** -2.88% (inactive)

**Q.** Which activity change, negative = inhibition does the source give for `COc1ccc(C2=NN(C(=O)CSc3nc(=O)n4ccc(C)cc4n3)C(c3ccc(C)cc3)C2)cc1` (stereo not drawn) here?
**A.** 11.2% (inactive)

**Q.** With `Cc1cccc(N2CCN(C(c3ccccc3)c3nnnn3CC3CCCO3)CC2)c1C` (stereo not drawn) as the compound, how does the activity change, negative = inhibition read?
**A.** -61% (active)

**Q.** With `COC(=O)C1=CN(C)C=C(C(=O)OC)C1c1ccc(Cl)cc1Cl` as the compound, how does the activity change, negative = inhibition read?
**A.** 6.26% (inactive)
